# Shown are actives, neighbours in structure and some others; about 12% of the full set was active somewhere.
# JMJD2A Tudor inh: blocks the human JMJD2A Tudor domain; O75164; AlphaScreen JMJD2A-Tudor / H3K4me3 peptide binding; Potency, µM (series often up to 114 µM), actives largely listed as inhibitors; 4.4% of 390,000 active; AID 504339; also: nearly all actives have a fitted effect of over 50% in size
# G9a block: blocks human histone lysine methyltransferase G9a. G9a H3K9 monomethylation, AlphaScreen, 2 h. Potency, µM (titrated, usually from 102 µM), usual class: inhibitors. 8.8% of 350,000 active. AID 504332; also: nearly all actives have a fitted effect of over 75% in size
# Target sequence (Q96KQ7 913-1193 limits assumed): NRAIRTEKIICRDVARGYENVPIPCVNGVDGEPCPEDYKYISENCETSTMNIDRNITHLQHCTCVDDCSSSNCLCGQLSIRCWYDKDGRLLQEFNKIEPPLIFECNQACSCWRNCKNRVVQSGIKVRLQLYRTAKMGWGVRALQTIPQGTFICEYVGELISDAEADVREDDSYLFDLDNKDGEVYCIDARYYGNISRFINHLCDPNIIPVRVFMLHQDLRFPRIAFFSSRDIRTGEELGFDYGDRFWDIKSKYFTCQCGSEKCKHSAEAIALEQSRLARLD
#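 Signal arises when biotinylated H3K9 peptide, once monomethylated, bridges streptavidin donor and antibody-captured acceptor beads. Enzyme at 20 nM was preincubated 15 min with test compounds; peptide 500 nM and SAM 20 uM then reacted for 2 h.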
# HP1b binding inh: inhibitors of HP1-beta chromodomain binding to methylated histone tails. P83916. AlphaScreen HP1-beta / biotin-H3K9me3 peptide binding. Potency, µM (doses to about 114 µM), actives largely listed as inhibitors. 0.56% of 390,000 active. AID 540317; also: nearly all actives have a fitted effect of over 70% in size
# Target sequence (P83916 whole entry, looked up): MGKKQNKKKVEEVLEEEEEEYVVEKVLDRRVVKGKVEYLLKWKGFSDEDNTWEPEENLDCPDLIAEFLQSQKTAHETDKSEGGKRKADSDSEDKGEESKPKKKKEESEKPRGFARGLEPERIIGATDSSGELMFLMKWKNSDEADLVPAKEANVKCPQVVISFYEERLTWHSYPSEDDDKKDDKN
#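 Compound inhibition of the preformed complex between 50 nM HP1-beta and 50 nM biotinylated H3K9me3 peptide was read by AlphaScreen. Buffer was PBS pH 7.4 with 0.01% Tween-20. Incubations ran 30 min at room temperature, with 10 ug/mL donor/acceptor beads.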
# BAZ2B block: inhibitors of human BAZ2B bromodomain. 4.4% of 360,000 active. Potency, µM (doses to about 114 µM), hits mostly inhibitors. Q9UIF8. AlphaScreen BAZ2B-H3K14Ac peptide displacement; also: nearly all actives have a fitted effect of over 60% in size
#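 Protein-peptide AlphaScreen: BAZ2B 50 nM, b-H3K14Ac 50 nM, 1x PBS pH 7.4 + 0.01% Tween-20. Preincubation 30 min RT; cpd 30 min RT (top 110 uM); beads 20 min RT, light-protected.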
# Sfp PPTase inh: inhibitors of Bacillus subtilis Sfp phosphopantetheinyl transferase. Q9F4F7. Biochemical Sfp PPTase activity, qHTS. Potency, µM, usual class: inhibitors. 3.5% of 310,000 active;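 also: the enzyme is Sfp with the accession as filed and its product quenches rhodamine fluorescence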
#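 With Hepes-Na pH 7.6 buffer containing 10 mM MgCl2, Sfp (15 nM) modified BHQ-2-YbbR (12.5 uM) using rhodamine-CoA (5 uM). Two reads 30 minutes apart at 525/598 nm yielded each well's rate.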
# Hits are given with their value; 0 = inactive; ? = inconclusive; - = not tested or not shown; ! = not confirmed by another sample; [ ] = dose if it differs, or a comment. Calls follow the shape of the dose curve; as a rule, active = well fitted curve in the direction sought with a large enough effect; inconclusive = small, poorly fitted or top-dose-only effect, or another doubt; inactive = no such curve, though single readings can be large; an effect the other way counts as inactive or inconclusive.
SMILES,JMJD2A Tudor inh,G9a block,HP1b binding inh,BAZ2B block,Sfp PPTase inh
Cc1sc2nc(SCC(=O)Nc3ccccc3F)[nH]c(=O)c2c1C,0,?,0,0,0
COc1ccccc1N1C(=O)CSC1=NC(=O)c1ccccc1,0,-,0,0,0
CCOC(=O)CCCNC(=O)N1CCc2nc(-c3ccccc3)c3c(c2C1)CO[C@@H](C)C3,-,-,-,-,0
Cc1ccccc1NC(=O)Cn1c(CCC(=O)O)ccc1-c1cccs1,0,0,0,?,0
Cc1ccc(C(=O)Nc2ccc3oc(-c4ccncc4)nc3c2)c(Cl)c1,0,0,0,0,-
COc1ccc(C2=CC(c3cc(OC)c(OC)c(OC)c3)NC(=S)N2)cc1 (stereo unspecified),0[11.4 µM],6.31µM,0,0,0
CC(C)(C)OC(=O)N1CCCC1C(=O)O (stereo unspecified),0,0,0,0,0
CCC(C)/C(C)=N/Nc1ccc(S(N)(=O)=O)cc1[N+](=O)[O-] (stereo unspecified),?,?,?,-,0
CC/C=C(/NC(C)=O)c1ccccc1,0,0[0.501 µM],0,0,-
C1=C(c2ccc(-c3ccccc3)cc2)Nc2ncnn2C1c1ccco1 (stereo unspecified),0,31.6µM,0,0,?
COc1ccc(NC(=O)Cn2nc3c(cc2=O)CCCC3)cc1Cl,0,0,0,0,-
COc1ccc(-c2nnc(SCC(=O)Nc3ccc(F)cc3)s2)cc1,0,0,0,0,-
Cc1ccc(-c2onc3ccc(Cl)cc23)cc1,0,0,0,0,0
Cc1ccc(N(Cc2cc3ccc(C)cc3[nH]c2=O)C(=O)c2ccco2)cc1,0,?,0,0,22µM
Cc1cc([N+](=O)[O-])nn1CCCC(=O)Nc1cc(Oc2ccccc2)cc([N+](=O)[O-])c1,?,40µM,0,?,0
Fc1ccccc1Nc1nc2ccccc2o1,0,0,0,0,0
Cc1cc(=S)nc(-c2ccccn2)[nH]1,?,?,0,?,35.5µM
Nc1c(C(=O)Nc2ccc(Cl)c(C(=O)O)c2)sc2nc3c(cc12)CCCC3,0,45µM,0,0,0
CC(C)C(=O)NC(=S)Nc1sc2c(c1C(N)=O)CCCC2,?,4µM,?,0,?
O=[N+]([O-])c1cccc(-c2cc(-c3cc(Br)ccc3O)[nH]n2)c1,0,0,0,0,?
CN(C)/C=C1\C(=O)ON=C1c1ccccc1,0,?,0,0,0
CCOC(=O)c1cc(-c2ccccc2)n(-c2cccc(C(=O)NC(C)(C)C)c2)c1C,0,?,0,0,-
Cc1ccc2c(c1)nnn2C1CCN(CC(=O)c2ccc(Cl)cc2)CC1,0,45µM,0,0,0
S=c1[nH]nc(-c2ccc(Cl)cc2Cl)n1-c1ccccc1,0,6.31µM,0,0,0
COc1cccc2c1Oc1ncccc1N(c1ccc(C(=O)NCc3ccccc3Cl)s1)C2,0,0,0,0,-
SMILES,JMJD2A Tudor inh,G9a block,HP1b binding inh,BAZ2B block,Sfp PPTase inh
CC1(c2ccc3noc(-c4ccc(Cl)cc4)c3c2)OCCO1,0,0,0,0,?
Clc1ccc(CSc2ncccn2)cc1,0,0,0,0,0
COc1ccc(C[C@@H](NS(=O)(=O)c2ccc(C(=O)O)cc2)C(=O)O)cc1,0,0[12.7 µM],-,0,0
Cc1ccc(NC(=O)C2C3C=CC4(O3)C2C(=O)N(CCN2CCOCC2)C4C(=O)NC2CCCCC2)cc1C (stereo unspecified),0,?,0,0,0
Cc1ccc(O)c(C2=NNC(O)(C(F)(F)F)C2)c1 (stereo unspecified),0,56µM,0,0,0
COc1ccc(Br)cc1/C=C/C(=O)NC(=S)Nc1ccc(Cl)c(C(=O)O)c1,0,32µM,0,?,0
COc1ccc2oc(-c3ccc(NC(=O)c4ccc(Cl)cc4Cl)cc3)nc2c1,0,0,0,0,-
O=[N+]([O-])c1nn(-c2ccc(Cl)cc2)n(O)c1=NCc1ccncc1,0,40µM,0,?,0
CC(C)C[C@@H](CNCC(=O)[C@H](CC(C)C)NC(=O)c1[nH]cnc1C(=O)N[C@@H](C)CN)NC(=O)c1nc[nH]c1C(=O)N[C@@H](CC(C)C)C(=O)O,56µM,-,0,-,-
CCCCn1cnc2cc(NCc3ccccc3Cl)ccc21,40µM,14µM,?,35µM,-
Cc1ccc(C(=O)NCC(=O)OC(C)C(=O)Nc2ccccc2[N+](=O)[O-])s1 (stereo unspecified),0,-,0,-,-
O=C(Cn1c(=O)n(-c2ccc(F)c(Cl)c2)c(=O)c2sc3ccccc3c21)NC1CCCC1,0,0,0,0,-
CN(Cc1ccccc1)C(=O)C1CCN(S(=O)(=O)c2cccc3nsnc23)CC1,14µM,0,0,0,0
O=c1c2c3c(sc2nc2n1CCCCC2)CCCC3,?,?,0,-,32µM
CN(CCOc1ccccc1)CC(=O)Nc1ccc(Cl)cc1[N+](=O)[O-],0.79µM,3.5µM,25µM,13µM,50µM
COc1ccc(S(=O)(=O)N(CCO)c2ccccc2CN(C)C/C=C/c2ccc(Cl)cc2)cc1,-,?,-,-,0
CCOc1ccc(CN2CCNC(=O)C2CC(=O)NCCc2ccccn2)cc1 (stereo unspecified),0,56µM,0,0,0
CCc1ccc2c(c1)[C@]1(C(=O)N2)[C@@H]2C(=O)N(Cc3ccccc3)C(=O)[C@@H]2[C@@H]2CCCN21,0,71µM,0,0,0
CCc1cccc(CC)c1NC(=S)NCCc1ccc(O)c(O)c1,?,?,0,-,0
CCOC(=S)SCC(=O)N1CCc2ccccc2C1C1C(=O)CCCC1=O (stereo unspecified),0,?,0,?,56µM
CCOC(=O)c1c(C)[nH]c(C(=O)CSc2nnc(Nc3ccccc3F)s2)c1C,0,18µM,0,0,?
CCCCCCCCCCCCCCCC(=O)NCC(=O)O,-,-,-,-,0
COc1ccc(S(=O)(=O)N2CCN(c3nc(-c4cccnc4)nc4ccccc34)CC2)cc1,0,?,0,0,-
COc1cc(OC)cc(C(=O)Nc2ncn[nH]2)c1,0,0[2.33 µM],0,?,-
CC(C)n1c(O)c(N=NC(=O)c2ccccc2NS(=O)(=O)c2cccs2)c2ccccc21,14µM,0,0,?,0
SMILES,JMJD2A Tudor inh,G9a block,HP1b binding inh,BAZ2B block,Sfp PPTase inh
C=CCN(c1ccccc1OC)S(=O)(=O)c1cccc(C(=O)OCC(=O)c2c(N)n(C)c(=O)n(C)c2=O)c1,0,-,0,-,-
N#Cc1nc(NCC(F)F)c2ncn(-c3cc(F)cc(F)c3)c2n1,0,-,-,-,-
CC(Oc1ccc(F)cc1)C(=O)Nc1cccc(-c2nn[nH]n2)c1 (stereo unspecified),0,25µM,0,0,32µM
CCOc1ccc(S(=O)(=O)NCc2ccncc2)cc1NC(=O)c1ccccc1,0,56µM,0,0,-
N#Cc1nc(-c2ccc(OCc3ccc(Cl)cc3)cc2)oc1N1CCCCC1,0,-,0,-,-
COC(=O)c1c(NC(C)=O)sc(C(=O)Nc2ccccc2F)c1C,?,-,0,0,71µM
CC(=O)Nc1ccc(NC(=O)CSc2nnc3ccc(-c4ccc(F)cc4)nn23)cc1,0,0,0,0,0
Cn1c(SCC(=O)Nc2ccc(Cl)cc2F)nnc1-c1ccco1,0,45µM,0,0,0
Cc1ccc(CCNC(=O)CCCn2nc(C)c3c(C)n(-c4ccccc4)nc3c2=O)cc1,0,0,0,0,-
